Test [1] deals with Serine/threonine-protein kinase MRCK alpha (Homo sapiens) (UniProt Q5VT25). The conditions noted are these: at 0.1 µM.
Test [2] has the same target. The conditions noted are these: at 1 µM.
Test [3] has as its target Serine/threonine-protein kinase MRCK beta (Homo sapiens) (UniProt Q9Y5S2). The conditions noted are these: at 0.1 µM.
Test [4] shares this target. The conditions noted are these: at 1 µM.
For test [5], the target named is Ribosomal protein S6 kinase alpha-5 (Homo sapiens) (UniProt O75582). The conditions noted are these: at 0.1 µM.
For test [6] the target is unchanged. The conditions noted are these: at 1 µM.
Test [7] concerns the target Ribosomal protein S6 kinase alpha-4 (Homo sapiens) (UniProt O75676). The conditions noted are these: at 0.1 µM.
Test [8] shares this target. The conditions noted are these: at 1 µM.
Test [9] addresses Ribosomal protein S6 kinase beta-1 (Homo sapiens) (UniProt P23443). The conditions noted are these: at 0.1 µM.
Test [10] shares this target. The conditions noted are these: at 1 µM.

Sequence of Serine/threonine-protein kinase MRCK alpha (Homo sapiens) (Q5VT25 whole entry): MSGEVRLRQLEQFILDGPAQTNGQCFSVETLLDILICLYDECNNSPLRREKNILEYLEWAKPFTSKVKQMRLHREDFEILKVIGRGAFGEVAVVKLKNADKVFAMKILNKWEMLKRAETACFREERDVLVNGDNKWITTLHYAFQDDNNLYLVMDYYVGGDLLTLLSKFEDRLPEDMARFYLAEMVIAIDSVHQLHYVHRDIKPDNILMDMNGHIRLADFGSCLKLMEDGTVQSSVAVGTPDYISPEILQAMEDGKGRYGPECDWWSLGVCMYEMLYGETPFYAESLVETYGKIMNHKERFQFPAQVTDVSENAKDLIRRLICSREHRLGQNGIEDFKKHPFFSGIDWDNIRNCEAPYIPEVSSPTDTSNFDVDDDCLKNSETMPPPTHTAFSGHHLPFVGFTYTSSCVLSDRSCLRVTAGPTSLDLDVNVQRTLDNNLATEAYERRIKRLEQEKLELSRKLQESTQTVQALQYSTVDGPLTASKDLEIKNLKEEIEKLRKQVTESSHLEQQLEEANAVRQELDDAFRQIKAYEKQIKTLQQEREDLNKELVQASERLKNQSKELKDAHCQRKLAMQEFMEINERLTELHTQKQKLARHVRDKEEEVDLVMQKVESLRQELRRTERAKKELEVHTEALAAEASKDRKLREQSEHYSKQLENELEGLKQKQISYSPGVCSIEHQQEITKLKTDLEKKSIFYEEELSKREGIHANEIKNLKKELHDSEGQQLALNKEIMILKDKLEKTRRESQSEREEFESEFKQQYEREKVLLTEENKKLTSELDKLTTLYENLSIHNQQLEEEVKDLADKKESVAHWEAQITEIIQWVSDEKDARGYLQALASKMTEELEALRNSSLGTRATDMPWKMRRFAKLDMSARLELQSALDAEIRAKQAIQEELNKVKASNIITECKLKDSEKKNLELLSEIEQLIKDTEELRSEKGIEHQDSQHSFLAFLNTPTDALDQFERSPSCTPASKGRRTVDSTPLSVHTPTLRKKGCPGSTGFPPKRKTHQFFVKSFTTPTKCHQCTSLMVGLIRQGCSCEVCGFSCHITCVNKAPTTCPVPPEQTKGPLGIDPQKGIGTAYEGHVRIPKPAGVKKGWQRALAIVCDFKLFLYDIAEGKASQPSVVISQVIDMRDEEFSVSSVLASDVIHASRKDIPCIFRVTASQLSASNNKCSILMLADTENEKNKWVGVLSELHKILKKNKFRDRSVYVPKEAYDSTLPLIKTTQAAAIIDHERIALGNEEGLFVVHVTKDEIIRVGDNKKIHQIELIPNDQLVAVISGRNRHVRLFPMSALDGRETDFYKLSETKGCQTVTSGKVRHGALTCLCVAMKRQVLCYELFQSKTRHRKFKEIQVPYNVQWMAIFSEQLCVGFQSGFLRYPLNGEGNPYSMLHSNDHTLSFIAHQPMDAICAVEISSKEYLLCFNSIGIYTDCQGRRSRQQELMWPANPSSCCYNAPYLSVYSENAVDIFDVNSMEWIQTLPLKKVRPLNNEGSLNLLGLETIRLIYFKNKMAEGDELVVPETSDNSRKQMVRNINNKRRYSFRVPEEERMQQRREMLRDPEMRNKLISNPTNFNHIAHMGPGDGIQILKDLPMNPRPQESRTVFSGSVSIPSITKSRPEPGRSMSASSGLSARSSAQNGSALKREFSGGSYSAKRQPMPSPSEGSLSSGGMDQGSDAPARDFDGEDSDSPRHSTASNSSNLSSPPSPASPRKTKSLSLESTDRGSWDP
Sequence of Ribosomal protein S6 kinase alpha-4 (Homo sapiens) (O75676 whole entry, looked up): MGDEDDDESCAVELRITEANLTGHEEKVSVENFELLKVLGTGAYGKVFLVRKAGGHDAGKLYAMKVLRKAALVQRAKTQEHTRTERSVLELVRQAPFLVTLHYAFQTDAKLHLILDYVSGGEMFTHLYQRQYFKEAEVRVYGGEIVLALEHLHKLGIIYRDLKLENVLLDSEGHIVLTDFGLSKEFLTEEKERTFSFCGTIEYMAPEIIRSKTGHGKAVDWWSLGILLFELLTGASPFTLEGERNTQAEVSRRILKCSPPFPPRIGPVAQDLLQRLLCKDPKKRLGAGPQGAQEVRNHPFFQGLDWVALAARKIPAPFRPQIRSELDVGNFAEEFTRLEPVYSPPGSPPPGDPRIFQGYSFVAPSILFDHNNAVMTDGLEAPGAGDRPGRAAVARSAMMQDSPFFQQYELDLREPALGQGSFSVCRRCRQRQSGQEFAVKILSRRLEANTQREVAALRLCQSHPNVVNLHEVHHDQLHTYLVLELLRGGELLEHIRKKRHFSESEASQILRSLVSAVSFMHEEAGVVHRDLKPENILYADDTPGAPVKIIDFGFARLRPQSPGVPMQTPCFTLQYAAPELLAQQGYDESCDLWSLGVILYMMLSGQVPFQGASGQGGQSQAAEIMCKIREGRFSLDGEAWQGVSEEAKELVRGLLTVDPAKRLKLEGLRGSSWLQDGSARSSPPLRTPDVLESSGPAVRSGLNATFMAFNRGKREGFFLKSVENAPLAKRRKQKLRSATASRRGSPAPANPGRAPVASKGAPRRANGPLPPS
Sequence of Ribosomal protein S6 kinase alpha-5 (Homo sapiens) (O75582 whole entry, looked up): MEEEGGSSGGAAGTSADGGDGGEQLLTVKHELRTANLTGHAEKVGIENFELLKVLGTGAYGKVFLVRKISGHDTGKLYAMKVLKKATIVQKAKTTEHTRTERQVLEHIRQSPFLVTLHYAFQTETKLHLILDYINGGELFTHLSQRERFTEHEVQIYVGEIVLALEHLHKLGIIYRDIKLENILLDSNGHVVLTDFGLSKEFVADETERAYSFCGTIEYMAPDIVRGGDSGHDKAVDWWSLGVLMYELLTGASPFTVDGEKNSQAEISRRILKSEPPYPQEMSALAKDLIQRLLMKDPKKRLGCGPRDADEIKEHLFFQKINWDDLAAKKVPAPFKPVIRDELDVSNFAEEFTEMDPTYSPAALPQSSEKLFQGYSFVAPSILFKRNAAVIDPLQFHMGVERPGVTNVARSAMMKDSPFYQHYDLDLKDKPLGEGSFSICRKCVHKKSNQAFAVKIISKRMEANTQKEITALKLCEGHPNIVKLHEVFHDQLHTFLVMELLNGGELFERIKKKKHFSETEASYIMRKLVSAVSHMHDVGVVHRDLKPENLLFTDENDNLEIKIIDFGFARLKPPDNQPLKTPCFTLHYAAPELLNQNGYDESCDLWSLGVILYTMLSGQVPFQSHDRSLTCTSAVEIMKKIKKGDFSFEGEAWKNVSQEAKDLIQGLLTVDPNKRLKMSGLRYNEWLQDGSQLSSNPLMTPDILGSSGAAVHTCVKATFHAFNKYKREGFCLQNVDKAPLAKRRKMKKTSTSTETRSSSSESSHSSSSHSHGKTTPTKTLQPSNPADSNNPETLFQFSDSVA
Sequence of Serine/threonine-protein kinase MRCK beta (Homo sapiens) (Q9Y5S2 whole entry): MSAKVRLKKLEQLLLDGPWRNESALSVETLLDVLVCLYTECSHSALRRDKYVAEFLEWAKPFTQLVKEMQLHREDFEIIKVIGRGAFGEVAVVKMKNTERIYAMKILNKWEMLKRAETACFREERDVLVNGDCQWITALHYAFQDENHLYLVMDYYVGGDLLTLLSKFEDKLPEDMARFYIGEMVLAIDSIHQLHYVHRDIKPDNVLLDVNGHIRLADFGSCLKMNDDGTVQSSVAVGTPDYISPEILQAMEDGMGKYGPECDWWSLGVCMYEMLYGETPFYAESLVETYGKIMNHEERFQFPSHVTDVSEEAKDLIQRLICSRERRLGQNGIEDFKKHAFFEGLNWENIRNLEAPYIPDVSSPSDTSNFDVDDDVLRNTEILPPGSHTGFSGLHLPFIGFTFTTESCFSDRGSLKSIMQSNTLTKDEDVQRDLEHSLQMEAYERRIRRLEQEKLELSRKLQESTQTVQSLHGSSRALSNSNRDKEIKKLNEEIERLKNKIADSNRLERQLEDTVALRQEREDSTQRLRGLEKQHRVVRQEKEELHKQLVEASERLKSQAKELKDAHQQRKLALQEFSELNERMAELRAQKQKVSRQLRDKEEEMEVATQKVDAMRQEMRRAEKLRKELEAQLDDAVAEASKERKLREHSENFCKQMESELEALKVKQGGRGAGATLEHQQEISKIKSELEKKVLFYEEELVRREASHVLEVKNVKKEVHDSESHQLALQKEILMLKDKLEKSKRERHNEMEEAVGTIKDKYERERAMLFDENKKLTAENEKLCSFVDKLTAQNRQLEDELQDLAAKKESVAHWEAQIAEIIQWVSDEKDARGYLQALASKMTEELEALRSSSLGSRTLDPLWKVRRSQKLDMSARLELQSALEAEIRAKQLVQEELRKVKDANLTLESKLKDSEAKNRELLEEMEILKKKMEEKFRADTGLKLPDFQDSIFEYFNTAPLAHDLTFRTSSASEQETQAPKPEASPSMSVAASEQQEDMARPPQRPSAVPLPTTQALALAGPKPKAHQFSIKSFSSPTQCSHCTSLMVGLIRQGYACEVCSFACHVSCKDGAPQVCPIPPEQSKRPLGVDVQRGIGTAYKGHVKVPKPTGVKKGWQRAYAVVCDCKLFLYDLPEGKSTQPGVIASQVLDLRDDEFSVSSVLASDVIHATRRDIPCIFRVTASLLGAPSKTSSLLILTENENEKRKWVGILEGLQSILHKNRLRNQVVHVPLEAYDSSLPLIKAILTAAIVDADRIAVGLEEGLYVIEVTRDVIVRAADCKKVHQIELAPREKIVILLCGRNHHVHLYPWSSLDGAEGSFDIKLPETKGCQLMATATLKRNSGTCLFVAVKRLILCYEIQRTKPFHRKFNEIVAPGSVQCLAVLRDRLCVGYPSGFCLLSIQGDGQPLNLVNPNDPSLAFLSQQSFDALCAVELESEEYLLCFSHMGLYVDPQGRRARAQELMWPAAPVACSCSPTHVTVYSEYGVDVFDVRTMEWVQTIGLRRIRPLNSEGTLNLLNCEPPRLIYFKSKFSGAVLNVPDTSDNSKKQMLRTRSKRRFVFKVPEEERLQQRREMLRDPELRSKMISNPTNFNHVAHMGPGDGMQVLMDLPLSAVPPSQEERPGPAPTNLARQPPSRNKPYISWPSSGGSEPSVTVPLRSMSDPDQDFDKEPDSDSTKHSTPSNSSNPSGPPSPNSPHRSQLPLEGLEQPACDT

`O=C1NC(=O)C(c2cccc(Cl)c2)=C1Nc1ccc(O)c(Cl)c1`: the inhibition (commonly the relative decrease from the control value, in per cent) in test [1] worked out at 0.28%; in [2], 3.73%; in test [3], 1.27%; in [4], 2.02%; in test [5] it was 0.69%; in test [6], 2.04%. Further, the inhibition in test [7] came out at 0.07%; in test [8] it was 3.61%; in test [9], 0.45%; in test [10], 0.8%.
As to `COc1cc2c(cc1Nc1nc(N3CCc4ccccc43)c3cc[nH]c3n1)N(C(=O)CN(C)C)CC2`, the inhibition was 1% in test [1]; -1.14% in test [2]; 0.86% in test [3]; 1.27% in [4]; 4.25% in [5]; 4.71% in test [6]. The inhibition in test [7] amounted to 0.65%; in test [8] it was 1.75%; in test [9], 1.59%; in test [10] it was 0.46%.
With `Nc1ncnc2occ(-c3ccc(NC(=O)Nc4cc(C(F)(F)F)cc(C(F)(F)F)c4)cc3)c12`, the inhibition is -0.38% in [1]; -1.97% in test [2]; 0.11% in test [3]; 1.52% in [4]; 3.6% in test [5]; 25.2% in [6]. The inhibition was -0.06% in [7], 20.1% in test [8], 17% in [9] and 65.8% in test [10].
For the compound `c1cnn2ncc(-c3ccnc(Nc4ccc5c(c4)OCCO5)n3)c2c1`, the inhibition in test [1] is -0.46%; in test [2], 0.87%; in test [3], 1.21%; in [4], 1.8%; in test [5], 4.5%; in test [6], 6.82%. The inhibition in test [7] is 2.97%; in [8], 6.51%; in test [9], 1.67%; in test [10], 5.63%.
For `CCn1c(-c2nonc2N)nc2c(C#CC(C)(C)O)nc(OC[C@@H](N)c3ccccc3)cc21`, the inhibition in test [1] is 12%; in test [2] it was 48.2%; in [3], 11.1%; in test [4], 48.5%; in test [5], -5.71%; in test [6] it was 8.99%. In addition, the inhibition was determined as 1.92% in test [7], 19.7% in [8], 5.44% in test [9] and 36% in test [10].
Take `CC1=C(C(=O)Nc2ccc3[nH]ncc3c2)C(c2ccc(Cl)c(Cl)c2)CC(=O)N1` (stereo not given): the inhibition in test [1] was 1.51%; in test [2], 20.1%; in test [3] it was 5.81%; in [4], 35%; in test [5], 10.3%; in test [6] it was 46.4%. Besides, the inhibition was 7.4% in [7], 39.1% in test [8], 3.83% in test [9] and 25.2% in test [10].
`O=C1NC(=O)C(c2ccccc2Cl)=C1Nc1cccc(O)c1`: the inhibition in test [1] was 0.28%; in test [2], -0.35%; in test [3], 1.4%; in [4], 3.99%; in test [5], 2.66%; in test [6], 5.41%. In addition, the inhibition in [7] was determined as 1.39%; in test [8] it was 3.42%; in test [9], 1.47%; in test [10] it was 0.61%.
In the case of `CS(=O)(=O)CCNCc1ccc(-c2ccc3ncnc(Nc4ccc(OCc5ccccc5)c(Cl)c4)c3c2)o1`, the inhibition in test [1] is -0.63%; in test [2], -1.47%; in test [3], 0.86%; in [4], 0.8%; in test [5] it was -7.35%; in test [6], -6.84%. The inhibition in [7] came out at 0.04%; in test [8], 1.73%; in [9], 0.22%; in [10], 2.03%.
In the case of `COc1cc2ncn(-c3cc(OCc4ccccc4C(F)(F)F)c(C(N)=O)s3)c2cc1OC`, the inhibition in [1] was -5.9%; in test [2] it was -3.27%; in [3], -0.23%; in test [4], -0.14%; in test [5] it was 1.71%; in test [6] it was 1.02%. Besides, the inhibition came to 2.52% in [7], 5.14% in [8], 1.44% in [9] and 3.22% in test [10].
Consider `COC(=O)Nc1nc2cc(Oc3ccc(NC(=O)Nc4cccc(C(=O)O)c4)cc3)ccc2[nH]1`, for which the inhibition was 1.42% in test [1]; 1.5% in test [2]; -0.52% in [3]; -1.21% in test [4]; -0.25% in test [5]; 1.28% in test [6]. The inhibition in [7] worked out at 1.24%; in test [8], 2.84%; in [9], 0.88%; in test [10], 0.91%.
Consider `Nc1nc(-c2ccccn2)c(-c2ccc3ncccc3n2)s1`, for which the inhibition in [1] was 0.29%; in [2], -0.21%; in test [3], -1.45%; in [4], 0.91%; in [5] it was 2.65%; in test [6], 4.51%. Moreover, the inhibition in test [7] is 1.3%; in test [8], 3.24%; in test [9] it was 0.7%; in test [10] it was 1.17%.
Turning to `CS(=O)(=O)CCN(CC#N)Cc1ccc(-c2ccc3ncnc(Nc4ccc(OCc5cccc(F)c5)c(Cl)c4)c3c2)o1`, the inhibition in [1] was -0.15%; in [2], -1.53%; in [3], -0.05%; in test [4], -0.09%; in test [5], 0.54%; in [6] it was -1.33%. For the same compound, the inhibition is 1.06% in test [7], 1.76% in test [8], 0.1% in [9] and 0.27% in test [10].
Turning to `CCc1cccc(NC(=O)Nc2ccc(Oc3ccc4nc(NC(=O)OC)[nH]c4c3)cc2)c1`, the inhibition was 1.75% in test [1]; 2.04% in test [2]; 0.03% in [3]; 0.65% in [4]; -4.58% in test [5]; -1.65% in [6]. The inhibition stood at 1.22% in [7], 1.3% in test [8], 4.31% in test [9] and 5.19% in test [10].
For `NCc1ccc(-c2nc(-c3ccc(Cl)c(O)c3)c(-c3ccncc3)[nH]2)cc1`, the inhibition in [1] is 0.67%; in [2] it was -0.06%; in test [3], -1.19%; in [4], 1.3%; in test [5], 0.16%; in test [6] it was 2.56%. For the same compound, the inhibition in test [7] was -0.59%; in test [8], 2.82%; in test [9] it was 0.03%; in test [10] it was 0.71%.
With `CCCN1CCC=C(c2ccc(Nc3nc(Nc4ccccc4C(N)=O)c4cc[nH]c4n3)c(C)c2)C1`, the inhibition in test [1] was found to be 5.2%; in test [2], 9.75%; in test [3], 0.66%; in test [4], 4.44%; in [5], 4.46%; in [6], 6.4%. Further, the inhibition in test [7] came to 1.37%; in test [8], 5.28%; in test [9], 0.98%; in test [10], 6.39%.
In the case of `N#Cc1c(NC(=O)c2cccc3ccccc23)sc2c1CCCC2`, the inhibition in test [1] is -0.22%; in test [2], -0.12%; in [3], 0.93%; in [4], 1.57%; in [5] it was 7.78%; in test [6] it was 6.93%. In addition, the inhibition in [7] worked out at 1.95%; in test [8] it was 2.56%; in test [9], 1.14%; in test [10], 2.63%.
`COC(=O)Nc1nc2cc(Oc3cccc(NC(=O)Nc4cc(C(F)(F)F)ccc4F)c3)ccc2[nH]1`: the inhibition in [1] was 0.87%; in test [2], 0.69%; in [3], -0.19%; in test [4] it was 2.03%; in [5], 0.09%; in test [6], 1.11%. Besides, the inhibition in test [7] is -0.69%; in test [8], 1.7%; in [9], -0.07%; in [10], 1.88%.

For the origin of these results see ChEMBL document CHEMBL1961873, “Compounds: GSK PKIS; Assays: Nanosyn kinase panel” (2012).
